Where “and” joins values, the source holds several entries; their conditions need not be identical. Equal entries are not always repeated. Results filed as inconclusive are left out. A structure can be active in one record and inactive in another. Calls of active or inactive are those of the source. Calls come from the whole dose curve; as a rule, active = well fitted curve in the direction sought with a large enough effect; inconclusive = small, poorly fitted or top-dose-only effect, or another doubt; inactive = no such curve, though single readings can be large; an effect the other way counts as inactive or inconclusive.
What was measured:
[1] = molecular target: Metallo-beta-lactamase type 2 (Klebsiella pneumoniae) (UniProt C7C422); assay: qHTS to identify inhibitors of the New Delhi Metallo-beta-lactamase (NDM): assay validation screen against the NCATS LOPAC Collection (AID 1794843);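 note: nitrocefin turnover by NDM-1 measured as 485 nm absorbance at plateau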
How it was run: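 NDM-1 at 2 nM final in 50 mM HEPES pH 7.0 with 1 uM ZnSO4 and 0.01% Tween20 was preincubated with library compounds in DMSO. Nitrocefin (50 uM stock) was then added, and absorbance at 485 nm was read at the kinetic plateau.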

[2] = molecular target: Glutathione peroxidase 1 (Homo sapiens) (UniProt P07203); assay: Primary qHTS Assay for Inhibitors of Recombinant Selenoprotein Glutathione Peroxidase 1 (GPX1) (AID 1845191); note: nearly all actives have a fitted effect of over 65% in size
How it was run: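 NADPH consumption tracked by fluorescence at 340/450 nm between t=0 and t=15 min, room temperature. Final mix: 10 nM GPX1, 100 nM glutathione reductase, 1 mM GSH, 0.5 mM NADPH, 0.5 mM cumene hydroperoxide, 0.01% BSA; 30 min compound–enzyme preincubation.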

[3] = molecular target: Phospholipid hydroperoxide glutathione peroxidase GPX4 (Homo sapiens) (UniProt P36969); assay: Primary qHTS Assay for Inhibitors of Recombinant Selenoprotein Glutathione Peroxidase 4 (GPX4) (AID 1845192); note: nearly all actives have a fitted effect of over 65% in size; note: potency is the fitted concentration of half-maximal effect
How it was run: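 NADPH consumption followed by fluorescence at 340/450 nm, t=0 and after 15 min at room temperature. Reaction started with cumene hydroperoxide (0.5 mM final) after 30 min compound–GPX4 preincubation; final 200 nM GPX4, 100 nM GR, 1 mM GSH, 0.5 mM NADPH.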

[4] = Quantitative High-Throughput drug screen in 47 multiple myeloma cell lines against the NCATS MIPE library collection: Delta47_JCRB cell viability assay (AID 1918925; note: nearly all actives have a fitted effect of over 45% in size; note: potency is the fitted concentration of half-maximal effect)
How it was run: (§1)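 Primary qHTS used for cherry-picking: cells at 500/well, library compounds for 48 h (37C, 5% CO2), luminescent ATP assay.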

[5] = Quantitative High-Throughput drug screen in 47 multiple myeloma cell lines against the NCATS MIPE library collection: EJM_DSMZ cell viability assay (AID 1918926; note: nearly all actives have a fitted effect of over 30% in size; note: potency is the fitted concentration of half-maximal effect)
How it was run: as §1

[6] = Quantitative High-Throughput drug screen in 47 multiple myeloma cell lines against the NCATS MIPE library collection: AMO1_DSMZ cell viability assay (AID 1918927; note: nearly all actives have a fitted effect of over 30% in size; note: potency is the fitted concentration of half-maximal effect)
How it was run: as §1

[7] = Quantitative High-Throughput drug screen in 47 multiple myeloma cell lines against the NCATS MIPE library collection: ARD_JJKsccE7 cell viability assay (AID 1918929; note: potency is the fitted concentration of half-maximal effect)
How it was run: as §1

[8] = Quantitative High-Throughput drug screen in 47 multiple myeloma cell lines against the NCATS MIPE library collection: Karpas620_DSMZ cell viability assay (AID 1918959); note: nearly all actives have a fitted effect of over 30% in size; note: potency is the fitted concentration of half-maximal effect
How it was run: (§2)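 Myeloma cells (500 per well) were exposed to MIPE 4.0 compounds by pin transfer and incubated 48 hours at 37C, 5% CO2. Viability was read as ATP by CellTiter-Glo luminescence, normalised to DMSO (100%) and media-only (0%) wells.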

[9] = Quantitative High-Throughput drug screen in 47 multiple myeloma cell lines against the NCATS MIPE library collection: KMM1_JCRB cell viability assay (AID 1918960); note: nearly all actives have a fitted effect of over 30% in size; note: potency is the fitted concentration of half-maximal effect
How it was run: (§3)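 Each line was plated at 500 cells/well and treated 48 h with library drugs. Viability came from CellTiter-Glo luminescence relative to DMSO and cell-free medium controls.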

[10] = Quantitative High-Throughput drug screen in 47 multiple myeloma cell lines against the NCATS MIPE library collection: ARP1_JJKsccF8 cell viability assay (AID 1918928; note: nearly all actives have a fitted effect of over 40% in size; note: potency is the fitted concentration of half-maximal effect)
How it was run: as §3

[11] = Quantitative High-Throughput drug screen in 47 multiple myeloma cell lines against the NCATS MIPE library collection: FR4_PLB cell viability assay (AID 1918924; note: nearly all actives have a fitted effect of over 35% in size; note: potency is the fitted concentration of half-maximal effect)
How it was run: as §2

[12] = Quantitative High-Throughput drug screen in 47 multiple myeloma cell lines against the NCATS MIPE library collection: Karpas417_ECACC cell viability assay (AID 1918961); settings: Karpas417 myeloma viability, CellTiter-Glo ATP luminescence, 48 h; viability (% of DMSO): at 45.8 µM (top of the series); note: potency is the fitted concentration of half-maximal effect
How it was run: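 CellTiter-Glo ATP luminescence gave viability after 48 h compound treatment at 37C of 500 multiple myeloma cells per well. Normalisation used DMSO-only wells as 100% and media-only wells as 0% viability; primary qHTS of approved and investigational drugs.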

[13] = molecular target: Luciferin 4-monooxygenase (Photinus pyralis) (UniProt P08659); assay: Primary firefly luciferase (FLuc) qHTS assay for identification of artifact compounds. (AID 1845220); settings: outcome: dose series up to 54.1 µM; note: nearly all actives have a fitted effect of over 60% in size
How it was run: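 Compounds sat 15 min at room temperature with 10 uM luciferin and 10 uM ATP (pH 7.6 Tris acetate). Firefly luciferase (10 nM final) was then added, and luminescence was read 5 min later. Data normalized to no-enzyme and DMSO controls were Hill-fitted.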

[14] = Primary fluorescence-based thiol-reactive (MSTI) qHTS assay for identification of artifact compounds. (AID 1845221);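 note: thiol-reactive compounds lower the probe fluorescence signal; nearly all actives have a fitted effect of over 65% in size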
How it was run: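 MSTI probe at 4 uM final in 2% DMSO/PBS pH 7.4; compounds, 1 h at room temperature in dark. Fluorescence Ex/Em 525/598 nm, normalised to Acetyl-MSTI and MSTI, fitted to 4-parameter Hill.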

[15] = tested on: Nanoluciferase (engineered Oplophorus gracilirostris luciferase); assay: Primary Nanoluciferase (NLuc) qHTS assay for identification of artifact compounds. (AID 1845222)
How it was run: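 Luminescence from secreted NLuc (filtered, 1:55-diluted S16 cell medium) read 5 min after Nano-Glo substrate; compounds preincubated 15 min, RT. Hill fits of inhibition normalized to DMSO and no-enzyme.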

[16] = Primary redox qHTS assay for identification of artifact compounds. (AID 1845223)
How it was run: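 Redox-cycling detection via DTT (250 uM final) oxidation coupled to Amplex Red (25 uM)/HRP (250 mU/mL) in HBSS. 15 min preincubation plus 30 min after DTT, room temperature. Ex/Em 525/598 nm; 4-parameter Hill fit against DMSO and 10 uM DA3003.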

Measured: Potency

Sequence of Phospholipid hydroperoxide glutathione peroxidase GPX4 (Homo sapiens) (P36969 whole entry, looked up): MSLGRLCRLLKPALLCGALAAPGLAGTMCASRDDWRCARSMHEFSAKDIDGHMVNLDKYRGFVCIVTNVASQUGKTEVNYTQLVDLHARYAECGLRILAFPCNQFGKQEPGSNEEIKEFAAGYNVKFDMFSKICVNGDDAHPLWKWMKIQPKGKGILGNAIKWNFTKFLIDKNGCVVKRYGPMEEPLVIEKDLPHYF
Sequence of Metallo-beta-lactamase type 2 (Klebsiella pneumoniae) (C7C422 whole entry, looked up): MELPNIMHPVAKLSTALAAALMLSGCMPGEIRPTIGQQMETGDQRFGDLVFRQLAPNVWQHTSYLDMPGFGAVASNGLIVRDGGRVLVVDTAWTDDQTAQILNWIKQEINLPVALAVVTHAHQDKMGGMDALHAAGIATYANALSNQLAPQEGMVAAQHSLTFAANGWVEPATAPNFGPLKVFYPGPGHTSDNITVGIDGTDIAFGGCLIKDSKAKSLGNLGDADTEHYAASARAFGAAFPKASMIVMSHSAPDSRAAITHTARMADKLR
Sequence of Glutathione peroxidase 1 (Homo sapiens) (P07203 whole entry, looked up): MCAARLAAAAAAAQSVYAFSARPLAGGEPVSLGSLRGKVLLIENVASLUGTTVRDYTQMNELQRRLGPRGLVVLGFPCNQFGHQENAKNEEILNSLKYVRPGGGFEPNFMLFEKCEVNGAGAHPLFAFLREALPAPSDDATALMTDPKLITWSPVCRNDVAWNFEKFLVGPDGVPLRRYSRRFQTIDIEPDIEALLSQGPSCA

CC[N+](CC)(CC)CCOc1cccc(OCC[N+](CC)(CC)CC)c1OCC[N+](CC)(CC)CC
inactive: [1] | [2] | [3] | [4] | [5] | [6] | [7] | [8] | [9]

CN1CCN(C2=Nc3cc(Cl)ccc3Nc3ccccc32)CC1
inactive: [1] | [2] | [3] | [5] | [10]
active: [4] 20.9 µM | [9] 16.6 µM

C[C@H]1c2cccc(O)c2C(O)=C2C(=O)[C@]3(O)C(O)=C(C(N)=O)C(=O)[C@@H](N(C)C)[C@@H]3[C@@H](O)[C@@H]21
active: [11] 26.4 µM
inactive: [1] | [2] | [3] | [6]

CC(C)(Oc1ccc(C2CC2(Cl)Cl)cc1)C(=O)O (centres undefined)
inactive: [1] | [2] | [3] | [11] | [5] | [6] | [7] | [8]

CC(C)NCC(O)COc1ccc(CCOCC2CC2)cc1 (centres undefined)
inactive: [1] | [2] | [3] | [4] | [8] | [9] | [12]

CNCCCC12CCC(c3ccccc31)c1ccccc12
inactive: [1] | [2] | [3] | [13] | [14] | [15] | [16]
active: [6] 23.5 µM | [10] 20.9 µM | [8] 26.4 µM | [9] 20.9 µM

O=c1c(-c2ccc(O)cc2)coc2cc(O)cc(O)c12
active: [6] 16.6 µM | [7] 14.8 µM
inactive: [1] | [2] | [3] | [5] | [8]

COc1ccccc1OCCNCC(O)COc1cccc2[nH]c3ccccc3c12 (centres undefined)
inactive: [1] | [2]

Cc1ccc(C(=O)Nc2ccc(S(=O)(=O)O)c3cc(S(=O)(=O)O)cc(S(=O)(=O)O)c23)cc1NC(=O)c1cccc(NC(=O)Nc2cccc(C(=O)Nc3cc(C(=O)Nc4ccc(S(=O)(=O)O)c5cc(S(=O)(=O)O)cc(S(=O)(=O)O)c45)ccc3C)c2)c1
inactive and 7 µM (active): [3]
inactive: [1] | [2] | [4] | [5] | [10] | [7] | [8]

CCCCc1oc2ccccc2c1C(=O)c1cc(I)c(OCCN(CC)CC)c(I)c1
active: [4] 13.2 µM | [6] 8.33 µM | [7] 18.7 µM | [9] 6.62 µM | [12] 13.2 µM
inactive: [1] | [2] | [3]

NCCc1cnc[nH]1
active: [5] 14.8 µM | [8] 0.0148 µM
inactive: [1] | [2] | [3] | [6] | [10] | [7] | [9]

CN(C)C(=O)C(CCN1CCC(O)(c2ccc(Cl)cc2)CC1)(c1ccccc1)c1ccccc1
inactive: [1] | [2] | [3] | [6] | [7] | [8]
active: [11] 20.9 µM | [4] 20.9 µM
